Screening data as filed in PubChem.
In the library only some 5.3% were active in any assay of this set; here they are far more common.
IMPase Li cell = membrane-permeable IMPase blocker, potentiated with lithium | actives 0.35% (n = 210,000) | CHO-M1 cells, IP1 TR-FRET (IP-One), carbachol + lithium | Potency, µM (series often up to 59.4 µM), for inactives: top-dose activity, negative = IMPase inhibition, actives largely listed as inhibitors;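 note: IP1 builds up when IMPase is blocked and the TR-FRET signal falls; potency is the fitted concentration of half-maximal effect; plate controls were basal vehicle for no effect and high inhibitor control for full effect; nearly all actives have a fitted effect of over 50% in size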
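CHO-M1, 2000 cells/well, 16–30 h culture; cpd + low Li+, 30 min 37C; lysis with d2-IP1/Eu-anti-IP1 Ab, 10 min RT; TR-FRET 665/620 ratio and 620 channel; AC50 via Hill.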
IMPase cell inh = cell-permeable inhibitors of inositol monophosphatase (IMPase); P97697; CHO-M1 cells, IP1 accumulation, HTRF TR-FRET ratio; inhibition (IP1 accumulation), % at 46.1 µM; 120,000 tested, under 10 active; AID 901; active = well fitted curve in the direction sought with a large enough effect in the signal ratio, not every such curve was filed as active; inconclusive = small, poorly fitted or top-dose-only effect, or a change in a side signal; inactive = no such curve, though single readings can be large or run the other way; the % refers to the signal ratio;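 note: cells stimulated with carbachol in lithium chloride buffer; plate controls were DMSO basal wells for no effect and reference inhibitor wells for full effect; higher means more IMPase inhibition seen as more IP1 and lower FRET ratio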
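The IP-One HTRF competitive assay in carbachol-stimulated CHO-M1 cells quantifies cellular IP1. Compounds spanned up to 46 uM final, and activity is expressed as AC50 from concentration-response fits of the ratio and donor data.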
ALOX15B inhib = inhibitors of human 15-lipoxygenase 2 (ALOX15B); O15296; purified 15hLO-2, xylenol orange hydroperoxide absorbance; Potency, µM (highest dose often 57.1 µM), without a hit: top-dose activity change, negative = inhibition, usual class: inhibitors; actives 0.56% (n = 110,000); AID 881; note: potency is the fitted concentration of half-maximal effect; nearly all actives have a fitted effect of over 60% in size
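Read-out: hydroperoxide product oxidises ferrous iron, measured as xylenol orange complex via the 573-to-405 nm absorbance ratio after 30 min. Reaction: 50 nM enzyme, 15 min compound preincubation, 45 uM arachidonic acid, 90 min RT, Hepes pH 7.5 with Triton X-100.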
12-hLO inh = inhibitors of human 12-lipoxygenase (ALOX12); P18054; purified 12-hLO, xylenol orange hydroperoxide absorbance; Potency, µM (titrated, usually from 57.1 µM), for the others: at the highest dose activity change, negative = inhibition, most hits filed as inhibitors; actives 0.12% (n = 150,000); note: potency is the fitted concentration of half-maximal effect; nearly all actives have a fitted effect of over 55% in size
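Purified human 12hLO (150 nM), preincubated 15 min with compound, then 40 uM arachidonic acid for 30 min, room temperature, Hepes pH 7.0 with 0.01% Triton X-100. Hydroperoxide detected by ferrous iron/xylenol orange; 573/405 nm absorbance ratio gives reaction progress.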
PNC assembly inh = perinucleolar compartment assembly inhibition. PC3M PTB-GFP, PNC prevalence imaging, 16 h; active compounds read low. activity change (PNC), negative = inhibition, % at 10 µM. actives 3.1% (n = 140,000);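 active = readout at or below -70, meaning at least 70% loss of cells showing the perinucleolar compartment, a nuclear body marking cancer cells; inconclusive = readout between -30 and a set limit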;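 note: plate controls were DMSO wells for no effect and camptothecin positive control wells for full effect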
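Read-out is percentage of cells bearing a perinucleolar compartment, from automated 20x imaging of fixed, Hoechst-stained PC3M PTB-GFP cells. Cells were seeded 4 h, then exposed 16 h to compound (23 nl of library stock) in duplicate plates.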
HPGD inh = blocks human HPGD enzyme activity | actives 4.3% (n = 150,000) | Potency, µM, for inactives: at the top dose activity change, negative = inhibition, most hits filed as inhibitors | AID 894 | P15428 | purified HPGD, NADH fluorescence kinetic, PGE2 substrate; active = well fitted inhibition curve with a large enough effect, not every such curve was filed as active; inconclusive = small, poorly fitted or top-dose-only effect, or another doubt; inactive = no such curve, though single readings can be large or run the other way; note: potency is the fitted concentration of half-maximal effect
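NADH formation kinetics: reaction with 30 uM PGE2 and 1 mM NAD+ (final), 20 nM enzyme, Tris-HCl pH 8 with Tween 20, after 15 min compound preincubation at room temperature. Fluorescence change, last versus first of five reads.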
Starred values were filed as active, the others as inactive; ? = inconclusive; nt = not tested or not shown; [ ] = another dose, or the depositor's remark. Unless noted, calls come from the whole dose curve; as a rule, active = well fitted curve in the direction sought with a large enough effect; inconclusive = small, poorly fitted or top-dose-only effect, or another doubt; inactive = no such curve, though single readings can be large; an effect the other way counts as inactive or inconclusive. Unless noted, % is set by controls: 0 for no effect and ±100 for the full control effect.

SMILES	IMPase Li cell	IMPase cell inh	ALOX15B inhib	12-hLO inh	PNC assembly inh	HPGD inh
CCCOc1ccc(C2NC(=S)NC(c3ccccc3)=C2C(=O)Nc2ccc(C)cc2)cc1OC (stereo not drawn)	-2%	-8	nt	14µM*	?	-10%
Cn1c(N)c(C(=O)COC(=O)CCCc2c[nH]c3ccccc23)c(=O)n(C)c1=O	2%[38.3 µM]	6	1%	-7%	-80*	-8%
CCCn1ncc(CN2CCC(N3CCC(C(=O)N4CCOCC4)CC3)CC2)c1C	8%	nt	nt	nt	nt	nt
CC(C)NC(=O)c1onc(CSc2ccc(F)cc2)c1C(=O)O	-5%[38.3 µM]	2	-4%	4%	55	40µM*
CN(C(=O)c1cnc(N2CCN(c3ncccn3)CC2)c2ccccc12)c1ccc(Cl)cc1	13%[38.3 µM]	-12	23%	7%	4	22µM*
CCCOc1ccc(C(=O)C(CN2CCCC2)c2ccccc2)cc1 (stereo not drawn)	18%	nt	nt	-2%	-113*	-3%
Cc1[nH]nc(SCC(=O)N2CCCCC2)c1[N+](=O)[O-]	18%[38.3 µM]	3	13%	-6%	27	28µM*
O=C(CC12CCC(CC1)C2)NCc1ccc2c(c1)OCO2	12%	4	nt	-5%	-1	16µM*
Cc1ccc(S(=O)(=O)NCCOC(=O)Nc2sc(=S)n(C)c2C)cc1	-14%[38.3 µM]	0	?	-6%	-6	-29%
N#CC1=C(N)Oc2n[nH]c(-c3ccncc3)c2C1c1ccsc1 (stereo not drawn)	32%[38.3 µM]	6[1.84 µM]	9%[11.4 µM]	-4%	?	22µM*
COC(=O)N1CC=CC1(C)C(=O)NCc1ccc(C)o1 (stereo not drawn)	-5%	nt	24%	0%	nt	-35%
O=c1[nH]c(SCc2nc3ccccc3n2Cc2ccccc2)nc2ccccc12	7.9µM*	17	-5%	-5%	32	?
CCn1nc(C(=O)OC(C(=O)c2c[nH]c3ccccc23)c2ccccc2)c2ccccc2c1=O (stereo not drawn)	23%[38.3 µM]	9	-4%	1%	7	-24%
Oc1csc(Cc2nc(-c3ccccc3F)cs2)n1	18%	nt	nt	nt	nt	nt
CC(=O)Nc1ccc(NC(=O)c2sc3nc4n(c(=O)c3c2C)CCCCC4)cc1	4%	nt	nt	nt	nt	nt
NC(=O)C1CCN(CC(=O)NC(=O)NC2CCCC2)CC1	1%	nt	nt	nt	nt	nt
CC1(C)C(=O)C(c2ccccc2)=C2CN3C(=O)N(CCc4ccccc4)C(=O)C3(Cc3ccccc3)C=C21 (stereo not drawn)	5%	nt	-2%	0%	nt	-17%
CCOC(=O)c1cc(CC)sc1NC(=O)c1cc([N+](=O)[O-])ccc1N1CCOCC1	-6%[38.3 µM]	6	7%	0%	-84*	-14%
O=C(COc1ccc(Cl)cc1Cl)NC(=S)N1CCCc2ccccc21	-95%[38.3 µM]	7	?	-15%	-1	22µM*
COC(=O)c1ccc(C2C(C(=O)OC(C)C)=C(C)N=C3SCCC(=O)N32)cc1 (stereo not drawn)	9%[38.3 µM]	7	2%	-4%	-90*	-15%
O=C(/C=C/c1ccccc1)c1ccc(O)cc1O	22%	nt	3%	-7%	nt	16µM*
COC(=O)C1=C(C)OC(N)=C(C#N)C1c1cc(C)sc1C (stereo not drawn)	45%[38.3 µM]	-7	5%	-14%	?	28µM*
CCOC(=O)c1c(-c2ccc(C)o2)csc1NC(=O)CN1CCOCC1	41%[38.3 µM]	1	0%	-2%	?	?
CCOCCCNC(=O)c1ccc2c(c1)OCO2	19%[38.3 µM]	4	-1%	-2%	-5	14µM*
O=C(Nc1cccc(O)c1)c1ccc(Br)cc1	19%[38.3 µM]	-11	-2%	-5%	-128*	-1%
COc1ccc(C(=O)NC(C(=O)NCc2ccccn2)C(C)C)cc1 (stereo not drawn)	-2%[38.3 µM]	9	13%	-7%	13	0%
C=CCNC(=O)c1ccc(-c2nc(-c3ccc(Cl)cc3Cl)cs2)cc1	-3%	2	-7%	12%	-21	4µM*
N#Cc1c(/N=C/c2cccs2)sc2c1CCCCC2	27%[38.3 µM]	-14	-11%	-11%	?	?
CC(C)C(=O)N1CCc2cc(-c3csc(N)n3)ccc21	4%[38.3 µM]	0	-25%	-4%	45	20µM*
Cn1c(=O)c(C(=O)NCC2CCCO2)c(O)c2ccccc21 (stereo not drawn)	7%	nt	nt	nt	nt	nt
